Data reported in PMC7862700, “An all-to-all approach to the identification of sequence-specific readers for epigenetic DNA modifications on cytosine”.

What was measured:
Assay in all cases: DAPPL (digital affinity profiling via proximity ligation, sequencing); 10 mM Tris-HCl pH 7.5, 50 mM NaCl, 1 mM DTT, 4% glycerol, room temperature, 30 min; GST-TFs on glutathione beads, 16-mer random dsDNA library, 0.1% formaldehyde crosslink after washing; high values mean tight binding
FEV = target: T1, FEV (Homo sapiens, UniProt Q99581 1-238); conditions: protein: recombinant; tags: N-terminal GST; dsDNA, one strand shown
T1 sequence: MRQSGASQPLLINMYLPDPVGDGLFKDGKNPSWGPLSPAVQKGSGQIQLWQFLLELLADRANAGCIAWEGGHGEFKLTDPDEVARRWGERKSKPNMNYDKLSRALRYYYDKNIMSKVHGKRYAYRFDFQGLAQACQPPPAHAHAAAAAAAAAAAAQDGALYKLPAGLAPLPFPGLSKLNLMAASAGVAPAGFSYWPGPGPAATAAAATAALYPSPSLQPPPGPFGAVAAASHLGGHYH
Outline: (§1)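 Beads coated with glutathione captured GST-fused human transcription factors that had been expressed in yeast, and the factors were then given DNA barcodes and pooled with a tag-only sample. The pools were incubated with 200 nmole of a random double-stranded 16-mer DNA library in Tris/NaCl/DTT/glycerol buffer for 30 min at room temperature, washed, crosslinked with 0.1% formaldehyde and proximity-ligated with BsaI/T4 ligase at 37 °C for 1 h. PCR amplification and Illumina NextSeq500 sequencing came last. Binding signal is each hexamer's read frequency for a factor divided by its frequency for the tag-only sample.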

ETV5 = ETV5 (Homo sapiens, UniProt P41161 1-510); conditions: protein: recombinant; tags: N-terminal GST; dsDNA, one strand shown
Sequence of ETV5 (P41161 whole entry): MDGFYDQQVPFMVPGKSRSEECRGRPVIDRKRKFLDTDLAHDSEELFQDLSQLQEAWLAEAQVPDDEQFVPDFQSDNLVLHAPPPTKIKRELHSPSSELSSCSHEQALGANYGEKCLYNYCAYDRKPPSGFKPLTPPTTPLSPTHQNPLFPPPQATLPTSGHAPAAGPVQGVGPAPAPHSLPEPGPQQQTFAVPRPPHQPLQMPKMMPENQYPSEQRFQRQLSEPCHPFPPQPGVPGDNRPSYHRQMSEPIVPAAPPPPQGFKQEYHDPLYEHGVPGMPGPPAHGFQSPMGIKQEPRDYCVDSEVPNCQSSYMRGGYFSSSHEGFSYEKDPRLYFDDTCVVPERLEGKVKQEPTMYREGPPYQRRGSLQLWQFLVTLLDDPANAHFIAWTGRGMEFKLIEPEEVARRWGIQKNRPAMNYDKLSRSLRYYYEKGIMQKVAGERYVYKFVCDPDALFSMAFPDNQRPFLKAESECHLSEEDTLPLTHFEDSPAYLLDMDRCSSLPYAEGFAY
Outline: as §1

HSF1 = HSF1 (Homo sapiens, UniProt Q00613 1-529); conditions: protein: recombinant; tags: N-terminal GST; chain copies: 3; dsDNA, one strand shown
Sequence of HSF1 (Q00613 whole entry): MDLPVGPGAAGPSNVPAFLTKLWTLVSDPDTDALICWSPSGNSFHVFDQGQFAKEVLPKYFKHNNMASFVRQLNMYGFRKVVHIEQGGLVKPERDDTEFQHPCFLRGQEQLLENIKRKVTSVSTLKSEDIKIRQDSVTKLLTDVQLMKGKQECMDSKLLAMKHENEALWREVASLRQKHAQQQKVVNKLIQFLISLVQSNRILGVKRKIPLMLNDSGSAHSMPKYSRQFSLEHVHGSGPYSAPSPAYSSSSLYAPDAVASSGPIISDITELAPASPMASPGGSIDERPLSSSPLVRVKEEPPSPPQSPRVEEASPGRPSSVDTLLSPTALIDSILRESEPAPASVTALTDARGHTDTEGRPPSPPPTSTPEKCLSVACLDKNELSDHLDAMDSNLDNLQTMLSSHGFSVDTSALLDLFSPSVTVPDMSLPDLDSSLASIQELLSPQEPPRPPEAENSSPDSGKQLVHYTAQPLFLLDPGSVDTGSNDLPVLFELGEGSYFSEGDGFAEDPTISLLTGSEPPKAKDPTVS
Outline: as §1

SPIC = target: T2, SPIC (Homo sapiens, UniProt Q8N5J4 1-248); conditions: protein: recombinant; tags: N-terminal GST; dsDNA, one strand shown
T2 sequence: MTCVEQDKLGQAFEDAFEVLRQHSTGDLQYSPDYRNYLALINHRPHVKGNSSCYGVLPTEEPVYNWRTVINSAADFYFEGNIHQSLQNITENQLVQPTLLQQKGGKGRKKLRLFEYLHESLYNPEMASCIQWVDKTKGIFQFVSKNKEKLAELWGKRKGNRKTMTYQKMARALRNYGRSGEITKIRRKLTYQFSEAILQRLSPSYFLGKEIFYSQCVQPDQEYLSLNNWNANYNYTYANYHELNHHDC
Outline: as §1

ELF4 = ELF4 (Homo sapiens, UniProt Q99607 1-663); conditions: protein: recombinant; tags: N-terminal GST; dsDNA, one strand shown
Sequence of ELF4 (Q99607 whole entry): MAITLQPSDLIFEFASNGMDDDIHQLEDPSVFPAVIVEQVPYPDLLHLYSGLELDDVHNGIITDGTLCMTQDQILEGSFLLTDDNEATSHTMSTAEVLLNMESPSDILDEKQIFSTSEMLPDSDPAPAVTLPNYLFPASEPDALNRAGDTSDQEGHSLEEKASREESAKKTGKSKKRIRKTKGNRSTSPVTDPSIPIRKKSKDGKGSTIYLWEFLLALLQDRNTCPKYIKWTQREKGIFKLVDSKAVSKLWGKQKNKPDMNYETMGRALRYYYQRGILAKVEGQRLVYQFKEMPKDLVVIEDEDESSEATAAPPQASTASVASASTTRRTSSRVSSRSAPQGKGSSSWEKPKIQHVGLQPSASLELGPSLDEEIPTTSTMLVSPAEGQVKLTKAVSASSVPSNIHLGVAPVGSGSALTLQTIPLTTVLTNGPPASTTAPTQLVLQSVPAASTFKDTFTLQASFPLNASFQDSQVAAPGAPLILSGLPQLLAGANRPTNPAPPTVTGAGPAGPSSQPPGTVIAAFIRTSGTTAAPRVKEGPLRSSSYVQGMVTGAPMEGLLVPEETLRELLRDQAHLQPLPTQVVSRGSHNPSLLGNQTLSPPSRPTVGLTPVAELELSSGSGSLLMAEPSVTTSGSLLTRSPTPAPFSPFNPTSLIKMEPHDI
Outline: as §1

ELK4 = target: T3, ELK4 (Homo sapiens, UniProt P28324-2 1-405); conditions: protein: recombinant; tags: N-terminal GST; dsDNA, one strand shown
T3 sequence: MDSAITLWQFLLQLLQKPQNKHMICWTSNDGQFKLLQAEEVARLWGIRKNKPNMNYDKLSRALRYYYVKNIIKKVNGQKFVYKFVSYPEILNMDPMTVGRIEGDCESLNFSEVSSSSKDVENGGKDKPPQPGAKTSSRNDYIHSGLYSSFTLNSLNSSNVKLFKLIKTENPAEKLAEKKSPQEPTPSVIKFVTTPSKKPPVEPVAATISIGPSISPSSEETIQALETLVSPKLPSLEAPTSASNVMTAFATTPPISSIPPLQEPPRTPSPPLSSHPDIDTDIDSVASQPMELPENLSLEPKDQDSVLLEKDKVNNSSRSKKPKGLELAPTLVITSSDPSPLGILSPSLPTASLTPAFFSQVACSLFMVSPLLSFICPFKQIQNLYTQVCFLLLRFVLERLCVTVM
Outline: as §1

ETV2 = target: T4, ETV2 (Homo sapiens, UniProt O00321 1-342); conditions: protein: recombinant; tags: N-terminal GST; dsDNA, one strand shown
T4 sequence: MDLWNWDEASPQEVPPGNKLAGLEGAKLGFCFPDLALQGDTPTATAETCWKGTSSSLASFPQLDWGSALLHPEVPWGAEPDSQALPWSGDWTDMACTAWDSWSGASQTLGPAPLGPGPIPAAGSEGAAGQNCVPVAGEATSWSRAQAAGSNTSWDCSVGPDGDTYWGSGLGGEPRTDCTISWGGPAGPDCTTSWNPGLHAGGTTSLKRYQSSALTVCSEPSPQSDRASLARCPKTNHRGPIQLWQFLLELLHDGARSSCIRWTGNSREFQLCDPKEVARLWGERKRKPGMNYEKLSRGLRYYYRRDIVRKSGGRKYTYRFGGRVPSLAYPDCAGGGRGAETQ
Outline: as §1

ELF3 = target: T5, ELF3 (Homo sapiens, UniProt P78545 1-371); conditions: protein: recombinant; tags: N-terminal GST; dsDNA, one strand shown
T5 sequence: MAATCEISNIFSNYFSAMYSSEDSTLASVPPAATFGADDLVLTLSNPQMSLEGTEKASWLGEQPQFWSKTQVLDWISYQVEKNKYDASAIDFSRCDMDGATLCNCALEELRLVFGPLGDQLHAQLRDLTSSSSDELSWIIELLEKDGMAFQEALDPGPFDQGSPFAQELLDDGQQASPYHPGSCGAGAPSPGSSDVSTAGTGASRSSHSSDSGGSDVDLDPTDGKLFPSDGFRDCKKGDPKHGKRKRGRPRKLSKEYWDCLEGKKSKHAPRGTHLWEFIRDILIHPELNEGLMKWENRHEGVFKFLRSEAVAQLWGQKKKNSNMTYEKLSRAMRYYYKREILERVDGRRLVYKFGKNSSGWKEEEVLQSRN
Outline: as §1

CRX = CRX (Homo sapiens, UniProt O43186 1-299); conditions: protein: recombinant; tags: N-terminal GST; dsDNA, one strand shown
Sequence of CRX (O43186 whole entry): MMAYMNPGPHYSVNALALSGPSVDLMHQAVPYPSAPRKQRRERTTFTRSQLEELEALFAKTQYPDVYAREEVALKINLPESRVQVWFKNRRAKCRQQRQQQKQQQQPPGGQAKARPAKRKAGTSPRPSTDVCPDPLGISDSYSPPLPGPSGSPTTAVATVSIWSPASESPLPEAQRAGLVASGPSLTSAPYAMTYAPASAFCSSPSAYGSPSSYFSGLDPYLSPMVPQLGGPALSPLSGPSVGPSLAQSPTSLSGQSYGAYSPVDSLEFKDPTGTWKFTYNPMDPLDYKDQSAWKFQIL
Outline: as §1

ETV1 = ETV1 (Homo sapiens, UniProt P50549 1-477); conditions: protein: recombinant; tags: N-terminal GST; dsDNA, one strand shown
Sequence of ETV1 (P50549 whole entry): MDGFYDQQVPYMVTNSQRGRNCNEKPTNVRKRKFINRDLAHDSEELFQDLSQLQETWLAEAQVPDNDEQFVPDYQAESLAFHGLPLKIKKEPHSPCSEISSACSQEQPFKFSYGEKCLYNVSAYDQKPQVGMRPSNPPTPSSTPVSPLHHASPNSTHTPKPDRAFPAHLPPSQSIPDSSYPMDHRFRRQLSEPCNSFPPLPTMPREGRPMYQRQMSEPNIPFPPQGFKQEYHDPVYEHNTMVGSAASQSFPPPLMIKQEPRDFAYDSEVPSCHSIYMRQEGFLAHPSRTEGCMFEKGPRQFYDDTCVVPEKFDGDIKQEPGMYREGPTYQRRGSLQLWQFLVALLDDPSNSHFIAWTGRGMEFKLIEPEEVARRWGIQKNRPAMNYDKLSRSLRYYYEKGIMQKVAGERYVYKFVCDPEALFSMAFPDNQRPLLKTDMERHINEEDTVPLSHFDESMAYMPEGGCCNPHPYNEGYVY
Outline: as §1

ERF = target: T6, ERF (Homo sapiens, UniProt P50548 1-548); conditions: protein: recombinant; tags: N-terminal GST; dsDNA, one strand shown
T6 sequence: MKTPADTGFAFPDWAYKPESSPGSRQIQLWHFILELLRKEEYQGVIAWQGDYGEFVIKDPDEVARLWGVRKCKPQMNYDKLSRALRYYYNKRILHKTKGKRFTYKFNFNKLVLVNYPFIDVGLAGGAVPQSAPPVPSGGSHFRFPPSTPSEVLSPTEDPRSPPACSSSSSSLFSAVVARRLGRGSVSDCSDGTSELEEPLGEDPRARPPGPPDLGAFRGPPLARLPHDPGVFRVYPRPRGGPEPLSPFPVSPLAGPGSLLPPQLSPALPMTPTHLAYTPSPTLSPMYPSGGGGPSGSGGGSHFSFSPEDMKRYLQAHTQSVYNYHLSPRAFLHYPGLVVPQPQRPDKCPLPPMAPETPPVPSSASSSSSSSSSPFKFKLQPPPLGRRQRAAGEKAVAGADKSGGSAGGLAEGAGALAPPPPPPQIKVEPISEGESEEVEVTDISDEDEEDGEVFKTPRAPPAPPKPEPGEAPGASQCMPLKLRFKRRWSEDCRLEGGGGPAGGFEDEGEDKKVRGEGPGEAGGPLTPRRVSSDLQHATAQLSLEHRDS
Outline: as §1

ETV3L = target: T7, ETV3L (Homo sapiens, UniProt Q6ZN32 1-361); conditions: protein: recombinant; tags: N-terminal GST; dsDNA, one strand shown
T7 sequence: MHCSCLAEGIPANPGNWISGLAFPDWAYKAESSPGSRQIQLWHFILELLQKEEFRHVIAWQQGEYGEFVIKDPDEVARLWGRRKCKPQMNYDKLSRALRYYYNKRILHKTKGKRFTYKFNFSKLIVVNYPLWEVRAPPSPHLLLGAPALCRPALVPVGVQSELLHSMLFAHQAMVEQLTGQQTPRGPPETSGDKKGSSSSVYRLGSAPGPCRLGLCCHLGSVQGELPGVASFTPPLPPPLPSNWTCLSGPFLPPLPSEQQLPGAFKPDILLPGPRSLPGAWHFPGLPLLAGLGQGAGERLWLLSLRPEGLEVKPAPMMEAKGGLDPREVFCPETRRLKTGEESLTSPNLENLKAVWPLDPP
Outline: as §1

ETS2 = target: T8, ETS2 (Homo sapiens, UniProt P15036 1-469); conditions: protein: recombinant; tags: N-terminal GST; dsDNA, one strand shown
T8 sequence: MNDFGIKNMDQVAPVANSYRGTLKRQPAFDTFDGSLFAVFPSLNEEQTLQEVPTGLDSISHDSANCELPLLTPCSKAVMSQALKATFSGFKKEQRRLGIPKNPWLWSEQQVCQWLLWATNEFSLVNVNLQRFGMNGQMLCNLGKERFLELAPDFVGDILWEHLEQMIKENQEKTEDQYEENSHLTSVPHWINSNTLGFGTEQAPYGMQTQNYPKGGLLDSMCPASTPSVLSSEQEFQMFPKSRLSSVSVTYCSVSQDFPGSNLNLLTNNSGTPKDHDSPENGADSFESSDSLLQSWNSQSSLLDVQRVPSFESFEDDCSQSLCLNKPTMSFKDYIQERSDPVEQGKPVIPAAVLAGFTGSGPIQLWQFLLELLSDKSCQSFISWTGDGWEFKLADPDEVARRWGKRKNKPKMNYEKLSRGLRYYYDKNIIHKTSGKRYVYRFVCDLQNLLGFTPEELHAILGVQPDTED
Outline: as §1

SPDEF = target: T9, SPDEF (Homo sapiens, UniProt O95238 1-335); conditions: protein: recombinant; tags: N-terminal GST; dsDNA, one strand shown
T9 sequence: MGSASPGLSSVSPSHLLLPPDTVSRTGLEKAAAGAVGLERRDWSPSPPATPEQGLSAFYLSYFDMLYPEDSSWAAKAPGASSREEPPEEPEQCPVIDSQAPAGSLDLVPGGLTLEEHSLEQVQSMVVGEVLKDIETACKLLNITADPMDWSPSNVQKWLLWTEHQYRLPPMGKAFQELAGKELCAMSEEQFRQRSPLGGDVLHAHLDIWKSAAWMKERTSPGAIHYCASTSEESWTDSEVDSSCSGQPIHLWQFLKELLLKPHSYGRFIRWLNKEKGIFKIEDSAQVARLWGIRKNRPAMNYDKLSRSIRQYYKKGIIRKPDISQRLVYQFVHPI
Outline: as §1

ETV7 = target: T10, ETV7 (Homo sapiens, UniProt Q9Y603 1-341); conditions: protein: recombinant; tags: N-terminal GST; dsDNA, one strand shown
T10 sequence: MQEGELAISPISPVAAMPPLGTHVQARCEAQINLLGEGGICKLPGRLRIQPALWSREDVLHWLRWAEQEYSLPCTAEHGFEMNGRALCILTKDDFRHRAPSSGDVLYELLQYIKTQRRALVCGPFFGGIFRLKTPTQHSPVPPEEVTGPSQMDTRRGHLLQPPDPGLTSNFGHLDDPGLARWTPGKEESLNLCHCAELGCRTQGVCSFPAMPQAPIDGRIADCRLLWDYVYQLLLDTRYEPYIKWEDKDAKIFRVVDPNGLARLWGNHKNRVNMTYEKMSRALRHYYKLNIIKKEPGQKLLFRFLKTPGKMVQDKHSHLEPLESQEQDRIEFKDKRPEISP
Outline: as §1

ELF5 = target: T11, ELF5 (Homo sapiens, UniProt Q9UKW6-2 1-255); conditions: protein: recombinant; tags: N-terminal GST; dsDNA, one strand shown
T11 sequence: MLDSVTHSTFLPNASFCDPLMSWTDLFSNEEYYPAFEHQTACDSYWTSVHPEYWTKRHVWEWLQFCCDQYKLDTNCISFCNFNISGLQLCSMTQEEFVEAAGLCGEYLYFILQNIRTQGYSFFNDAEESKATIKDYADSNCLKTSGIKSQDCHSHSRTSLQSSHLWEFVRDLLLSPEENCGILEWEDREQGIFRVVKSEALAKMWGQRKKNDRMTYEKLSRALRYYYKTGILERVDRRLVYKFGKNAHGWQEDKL
Outline: as §1

ETV3 = target: T12, ETV3 (Homo sapiens, UniProt P41162-2 1-143); conditions: protein: recombinant; tags: N-terminal GST; dsDNA, one strand shown
T12 sequence: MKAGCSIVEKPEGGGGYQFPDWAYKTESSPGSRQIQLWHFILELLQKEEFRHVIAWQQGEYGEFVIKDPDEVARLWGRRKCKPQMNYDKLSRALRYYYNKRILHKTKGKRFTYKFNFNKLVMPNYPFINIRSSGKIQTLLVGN
Outline: as §1

ETV6 = ETV6 (Homo sapiens, UniProt P41212 1-452); conditions: protein: recombinant; tags: N-terminal GST; dsDNA, one strand shown
Sequence of ETV6 (P41212 whole entry): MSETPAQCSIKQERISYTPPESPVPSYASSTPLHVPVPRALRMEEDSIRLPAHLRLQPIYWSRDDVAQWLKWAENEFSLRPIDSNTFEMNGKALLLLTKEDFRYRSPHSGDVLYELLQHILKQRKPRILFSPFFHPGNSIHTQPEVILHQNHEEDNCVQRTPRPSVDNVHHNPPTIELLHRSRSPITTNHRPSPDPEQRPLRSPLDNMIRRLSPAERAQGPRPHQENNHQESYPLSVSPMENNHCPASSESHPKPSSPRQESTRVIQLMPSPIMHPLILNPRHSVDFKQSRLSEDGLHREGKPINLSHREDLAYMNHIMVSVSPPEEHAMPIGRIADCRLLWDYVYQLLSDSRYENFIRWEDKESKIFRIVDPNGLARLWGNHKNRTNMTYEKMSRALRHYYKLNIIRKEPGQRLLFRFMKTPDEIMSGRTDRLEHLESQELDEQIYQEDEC
Outline: as §1

Sequence	binding signal (FEV)	binding signal (ETV5)	binding signal (HSF1)	binding signal (SPIC)	binding signal (ELF4)	binding signal (ELK4)	binding signal (ETV2)	binding signal (ELF3)	binding signal (CRX)	binding signal (ETV1)	binding signal (ERF)	binding signal (ETV3L)	binding signal (ETS2)	binding signal (SPDEF)	binding signal (ETV7)	binding signal (ELF5)	binding signal (ETV3)	binding signal (ETV6)
TCCATC	1.21 fold enrichment (6-mer frequency, TF over GST control)	1.22 fold enrichment (6-mer frequency, TF over GST control)	1.16 fold enrichment (6-mer frequency, TF over GST control)	1.06 fold enrichment (6-mer frequency, TF over GST control)	1.13 fold enrichment (6-mer frequency, TF over GST control)	1.26 fold enrichment (6-mer frequency, TF over GST control)	1.32 fold enrichment (6-mer frequency, TF over GST control)	1.11 fold enrichment (6-mer frequency, TF over GST control)	1.15 fold enrichment (6-mer frequency, TF over GST control)	1.17 fold enrichment (6-mer frequency, TF over GST control)	1.17 fold enrichment (6-mer frequency, TF over GST control)	1.31 fold enrichment (6-mer frequency, TF over GST control)	1.2 fold enrichment (6-mer frequency, TF over GST control)	1.3 fold enrichment (6-mer frequency, TF over GST control)	1.2 fold enrichment (6-mer frequency, TF over GST control)	1.17 fold enrichment (6-mer frequency, TF over GST control)	1.22 fold enrichment (6-mer frequency, TF over GST control)	1.13 fold enrichment (6-mer frequency, TF over GST control)
TTACGT	1.04 fold enrichment (6-mer frequency, TF over GST control)	1.19 fold enrichment (6-mer frequency, TF over GST control)	1.21 fold enrichment (6-mer frequency, TF over GST control)	1.07 fold enrichment (6-mer frequency, TF over GST control)	1.11 fold enrichment (6-mer frequency, TF over GST control)	1.12 fold enrichment (6-mer frequency, TF over GST control)	1.2 fold enrichment (6-mer frequency, TF over GST control)	1.14 fold enrichment (6-mer frequency, TF over GST control)	1.74 fold enrichment (6-mer frequency, TF over GST control)	1.06 fold enrichment (6-mer frequency, TF over GST control)	1.11 fold enrichment (6-mer frequency, TF over GST control)	1.18 fold enrichment (6-mer frequency, TF over GST control)	1.21 fold enrichment (6-mer frequency, TF over GST control)	1.13 fold enrichment (6-mer frequency, TF over GST control)	1.14 fold enrichment (6-mer frequency, TF over GST control)	1.12 fold enrichment (6-mer frequency, TF over GST control)	1.15 fold enrichment (6-mer frequency, TF over GST control)	1.09 fold enrichment (6-mer frequency, TF over GST control)
